Source: PubChem BioAssay
IDE inh = cellular human IDE inhibition; P14735; HEK cells, FAbetaB cleavage, fluorescence polarization; inhibition, % at 5.59 µM; 0.41% of 320,000 active; AID 434962;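 active means percent inhibition above the average of all tested compounds plus 3 SD, set per screening campaign, cut at about 16% in these data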;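 further: IDE supplied by intact live HEK cells; FP after avidin binding of uncleaved biotin substrate so inhibition keeps polarization high; 0% = DMSO wells and 100% = 60 µM reference IDE inhibitor Ii1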
NOD2-RIPK2 inh = inhibitors of human NOD2-RIPK2 interaction. inhibition, % at 4.98 µM. O43353. 0.38% of 360,000 active. CHO BLA complementation NOD2-RIPK2, CCF4 ratio. AID 624267; in the data active means inhibition above about 21%;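 further: 0% = vehicle only and 100% = reference blocker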
Target sequence (O43353 whole entry, looked up): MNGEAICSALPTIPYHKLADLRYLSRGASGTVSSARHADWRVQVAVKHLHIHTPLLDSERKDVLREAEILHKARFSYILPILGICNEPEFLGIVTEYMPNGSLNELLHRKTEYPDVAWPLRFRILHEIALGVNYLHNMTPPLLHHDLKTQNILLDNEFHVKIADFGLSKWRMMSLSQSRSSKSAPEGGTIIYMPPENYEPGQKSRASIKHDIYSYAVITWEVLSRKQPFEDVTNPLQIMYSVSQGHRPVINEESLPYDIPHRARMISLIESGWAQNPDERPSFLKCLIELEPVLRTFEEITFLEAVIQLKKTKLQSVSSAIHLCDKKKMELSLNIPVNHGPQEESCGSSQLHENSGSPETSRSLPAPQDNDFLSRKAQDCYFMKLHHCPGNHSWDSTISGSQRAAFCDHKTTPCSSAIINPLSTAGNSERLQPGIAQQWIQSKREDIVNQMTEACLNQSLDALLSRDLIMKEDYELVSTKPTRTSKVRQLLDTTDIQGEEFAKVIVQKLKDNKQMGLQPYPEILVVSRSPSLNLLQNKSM
TLR4 MyD88 comp = blocks binding of human TLR4 to MyD88 | HeLa CL3-4 TLR4/MyD88 BLA complementation, FRET ratio | inhibition, % at 8.4 µM | 0.18% of 200,000 active | AID 861; in the data active means inhibition above about 25%;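 further: 0% = vehicle and 100% = reference inhibitor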
IDE act = IDE (human) activation, cell-based | P14735 | HEK cells, FAbeta-B cleavage, fluorescence polarization; 0% vehicle, 100% cell-free pure enzyme wells | activation, % at 5.96 µM | 0.073% of 340,000 active | AID 493087;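 active means activation above the mean of all tested compounds plus 3 SD, set per screening campaign, cut at about 17% in these data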
TLR9-MyD88 block = blocks human TLR9 binding to MyD88 | Q9NR96+Q99836 | CHO BLA complementation TLR9-MyD88, CCF4 FRET ratio | inhibition, % at 4.98 µM | 0.21% of 340,000 active;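 active means inhibition above the mean over all tested compounds plus 3 SD, cut at about 21% in these data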;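 further: 0% = DMSO only wells and 100% = clavulanate BLA inhibitor control wells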
* hit, by the source's call; . = no result given. The list is not random: actives were taken first. Their share in the collection is about 0.87%.

SMILES	IDE inh	NOD2-RIPK2 inh	TLR4 MyD88 comp	IDE act	TLR9-MyD88 block
O=C(C1CCCO1)N1CCN(C(=S)Nc2ccccc2F)CC1 (configuration not stated)	-2	-6	-3	1	-7
COCCn1c(=NC(=O)CSCC(=O)N2CCOCC2)sc2ccccc21	-4	3	.	3	-1
OCCCc1nc2n(n1)C(c1cccs1)C=C(c1ccc(Br)cc1)N2 (configuration not stated)	135*	.	10	.	.
COc1ccc(OC)c(/C=C/c2[nH]c(=O)[nH]c(=O)c2[N+](=O)[O-])c1	.	-11	.	2	-3
O=C(COC(=O)c1ccc2c(c1)S(=O)(=O)N=C1CCCCCN12)NCc1cccs1	3	7	.	-2	-49
C#CCOCCOCCOCCNc1nc(N2CCN(C(=O)CCCCCCCCCCNC(=O)[C@H](CCCCN)n3cc(C)nn3)CC2)nc(N2CCN(C(=O)CCCCCCCCCCNC(=O)[C@@H]([C@H](C)O)n3cc(C)nn3)CC2)n1	6	7	.	21*	0
COc1ccccc1N(C(=O)CCl)c1cn(C(C)=O)c2ccccc12	-2	-8	.	2	-2
COc1ccc(/C=C2/SC(=S)N(CCCC(=O)Nc3ccccc3C(=O)O)C2=O)cc1	-32	-2	.	22*	9
Fc1ccc(Br)cc1C1C=C(c2cccnc2)Nc2ncnn21 (configuration not stated)	3	49*	-6	1	24*
CC(C)S(=O)(=O)N1CCN(c2ccnc3cc(Cl)ccc23)CC1	23*	6	.	.	.
COc1ccc(-c2ccc(CN3C(C(C)C)C(=O)N(Cc4cn(Cc5ccco5)nn4)CCS3(=O)=O)cc2)cn1 (configuration not stated)	.	-5	.	.	2
COCO/C=C(\NC(C)=O)c1ccccc1	2	-4	.	31*	-8
CCOc1cc(/C=C2\N=C(SC(C)C(N)=O)N(c3ccc(OC(F)F)cc3)C2=O)ccc1O (configuration not stated)	108*	-1	.	-100	-5
COc1ccc(C(O)c2ncc(-c3cccc(OCc4ccccc4)c3)[nH]2)cc1F (configuration not stated)	.	1	.	.	.
Cc1cccc(-n2cnc3c(sc4nc(N5CCOCC5)c5c(c43)CCCC5)c2=O)c1	1	-11	.	5	7
CC(=O)Nc1ccc(S(=O)(=O)NCCc2ccccn2)cc1	1	-6	4	18*	0
O=c1ccc2c(-c3ccccc3)c3ccc(O)cc3oc-2c1	-26	1	.	51*	-2
Cc1nn(C)cc1/C=C/C(=O)c1ccccc1	6	0	16	3	-13
Cc1nnc(NC(=O)c2sc3nc(-c4cccs4)cc(C(F)(F)F)c3c2N)s1	19*	9	1	-27	11
O=C1c2ccccc2C(c2nnnn2Cc2ccccc2)N1CCc1ccc(O)cc1 (configuration not stated)	.	-20	.	.	.
CCOC(=O)C1=C(c2ccccc2)NC(N)=NC1c1ccc(OCc2ccc(Cl)cc2)c(OC)c1 (configuration not stated)	2	-5	.	19*	-7
CCOC(=O)C1=C(c2ccccc2)NC(SCC(N)=O)=C(C#N)C1c1cccnc1 (configuration not stated)	2	-5	-12	-1	4
Cc1ccc(C)c(-c2nn(-c3cc(N4CCN(CCO)CC4)ccc3[N+](=O)[O-])c(=O)c3ccccc23)c1	-4	22*	-14	1	3
Cc1ccc(S(=O)c2snnc2C)cc1 (configuration not stated)	-2	-11	.	-1	-6
C#CCOCCOCCOCCNc1nc(N2CCN(C(=O)CCCCCCCCCCNC(=O)[C@@H](CCSC)n3cc(CCO)nn3)CC2)nc(N2CCN(C(=O)CCCCCCCCCCNC(=O)[C@H](CCCN=C(N)N)n3cc(C[C@@H](C)CC)nn3)CC2)n1	8	41*	.	45*	-1
SMILES	IDE inh	NOD2-RIPK2 inh	TLR4 MyD88 comp	IDE act	TLR9-MyD88 block
N#C/C(=C/c1ccc(N2CCCCCC2)o1)c1ccc(F)cc1	2	39*	2	-10	24*
Cc1cc2nc(/C=C/c3cccnc3)[nH]c2cc1C	.	11	.	1	-3
N#Cc1c(-c2ccc(Cl)cc2)c2c([nH]c1=O)-c1ccccc1OC2	16*	-10	.	-1	-8
Cc1ccc(S(=O)(=O)N2[C@@H](c3ccc(Cl)cc3)C(C(=O)O)=CC[C@H]2c2ccc(Cl)cc2)cc1	4	-17	.	1	-6
O=[N+]([O-])c1ccc(Nc2ccccc2)c2nonc12	-2	-10	.	-3	2
O=C(/C=C/c1ccc(Cl)cc1)Nc1ccc(N2CCCCC2)cc1	3	-8	7	40*	-12
C/C(=N\NC(=O)c1cccc(S(=O)(=O)N2CCOCC2)c1)c1cc2ccccc2o1	0	-6	.	2	5
CN1C(=O)/C(=C/c2ccc(OCc3ccc(F)cc3)cc2)N(C)C1=S	0	-23	.	2	12
Cc1cc(C)cc(Oc2ccc(NC(=O)C3CC=CCC3C(=O)O)cc2)c1 (configuration not stated)	5	4	2	-10	6
Cc1ccc(N=Nc2c(O)ccc3n[nH]nc23)cc1	.	-2	.	55*	-8
O=C(N/N=C/c1cn(-c2ccccc2)nc1-c1ccc2c(c1)OCCO2)c1ccncc1	-1	-10	11	26*	6
Nc1ccc(-c2c3ccc(=O)cc-3oc3cc(O)ccc23)cc1C(=O)O	17*	5	.	47*	6
Cc1cccc2c1NC(=O)/C2=C\C(=O)c1cccs1	7	7	7	-11	-2
COC(=O)/C=c1/s/c(=C(/C#N)C(=O)N2CCCCC2)n(-c2ccccc2)c1=O	-2	2	-9	-4	-7
CC1CCN(C(=O)c2[nH]cnc2C(=O)Nc2ccccc2F)CC1	.	-8	.	.	3
Cc1ccc(S(=O)(=O)/N=C/c2cc(Br)ccc2O)cc1	4	-6	-11	23*	-3
CCCCCCCCCn1c2c(c(=N)c3c1CCC3)CCCC2	.	24*	17	.	.
CC(C)c1ccc(-n2c(-c3ccccc3)c[n+]3c2CCc2ccccc2-3)cc1	.	12	25	-4	-5
COc1ccc(C2C(C(C)=O)=C(O)C(=O)N2c2ccc(F)cc2)cc1 (configuration not stated)	-2	0	.	3	6
S=C(NCCCN1CCOCC1)N1CCN(c2ccccc2)CC1	-1	-6	.	2	-13
CCOc1ccc(/C=C2\CCCc3c2nc2ccccc2c3C(=O)O)cc1OC	-36	3	.	48*	7
O=C(Nc1ccon1)c1csc2ccccc12	1	-15	-1	-4	2
